Results taken from PubChem BioAssay (NCATS).
Unmarked numbers belong to inactive results. How the calls were made is not given here.
Potency means the concentration at half of the fitted maximal effect.

The compounds below were run on HIV-1 nucleocapsid protein NCp7 (binding to TG oligonucleotide) (assay: HIV Nucleocapsid (AID 346;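 further: potency is for inhibitors that block NC binding and lower polarization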)). Settings: HIV-1 NC / fluorescein-TGTGTGTG probe, fluorescence polarization.
Procedure, shortened: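 HIV-1 NC (100 nM) binding to fluorescein-labelled ssDNA TG4xF (10 nM) in Hepes pH 7.5, 250mM NaCl, 1uM ZnCl2, TCEP and 2-mercaptoethanol; compounds pin-transferred, 1 hr room temperature, fluorescence polarization read on CCD imager.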
For `COc1ccc(-n2c(=O)c(-c3cccc(F)c3)nc3cncnc32)cc1`, the Potency was > 20 µM. `Cc1noc(C)c1C(=O)N1CCC2(CCCN(c3ncccn3)C2)CC1` was tested, and the Potency was > 20 µM. For `COCCn1c(=O)c(-c2ccccc2)nc2cnc(OCc3ccccc3)nc21`, the Potency was > 20 µM. `c1cncc(-c2nccc(-n3ccnc3)n2)c1` was tested, and the Potency was > 20 µM. `COc1cccc(Nc2ncc3nc(-c4ccccc4)c(=O)n(C)c3n2)c1` was tested, and the Potency was > 20 µM. With `O=S(=O)(c1ccccc1)N1CCC[C@@]2(CCN(Cc3ccccc3)C2)C1` the Potency was > 20 µM. In the case of `CC(=O)N1CCC[C@@]2(CCN(C(c3ccccc3)c3ccccc3)C2)C1`, the Potency is reported as > 20 µM. With `Cc1cccc(CNc2ncnc3ccc(-c4ccc5c(c4)OCO5)cc23)c1` the Potency was > 20 µM. In the case of `COc1cccc(Cn2c(=O)c(-c3ccc(Cl)cc3)nc3cnc(N4CCOCC4)nc32)c1`, the Potency is reported as > 20 µM. `Cn1c(=O)c(-c2ccc(F)cc2)nc2cnc(Nc3ccccc3)nc21` was tested, and the Potency was > 20 µM. With `N#Cc1ccc(CN2CCCC3(CCN(C(=O)c4cccc(F)c4)CC3)C2)cc1` the Potency was > 20 µM. `FC(F)(F)c1cc(CN2CC[C@@]3(CCCNC3)C2)cc(C(F)(F)F)c1` was tested, and the Potency was > 20 µM. For `CN(Cc1ccco1)c1ccnc(-c2cccc(C#N)c2)n1`, the Potency was > 20 µM. In the case of `COc1ccccc1-c1ccc2ncnc(Nc3ccccc3)c2c1`, the Potency is reported as > 20 µM. With `CNc1cc(-c2ccccc2CN(C)C)ncn1` the Potency was > 20 µM. For `CS(=O)(=O)Nc1cccc(-c2ccc3ncnc(NCc4cccs4)c3c2)c1`, the Potency was > 20 µM. For `COCCn1c(=O)cnc2cnc(Nc3ccccc3)nc21`, the Potency was > 4 µM. With `COc1ccc(NC(=O)N2CC3(CCN(C(=O)c4cnccn4)CC3)C2)cc1` the Potency was > 20 µM. In the case of `CN(C)C(=O)c1ccc(-c2cc(N(C)Cc3ccco3)ncn2)cc1`, the Potency is reported as > 20 µM. For `Cn1cccc1C(=O)N1CCC2(CCCN(Cc3ccc(C#N)cc3)C2)CC1`, the Potency was > 20 µM. In the case of `c1ccc(CNc2ccnc(-c3cccnc3)n2)cc1`, the Potency is reported as > 20 µM. In the case of `COc1cccc(Nc2ncc3ncc(=O)n(CCC#N)c3n2)c1`, the Potency is reported as > 20 µM. `Cc1noc(C)c1-c1nc(N2CCNCC2)c2ccccc2n1` was tested, and the Potency was > 20 µM. In the case of `COc1cccc(-c2nc(NCCNC(C)=O)c3ccccc3n2)c1`, the Potency is reported as > 20 µM.
